# Assay results from PubChem BioAssay AID588342 (National Center for Advancing Translational Sciences (NCATS), 2011).
# About 25,000 (6.9%) of roughly 360,000 compounds were called active. About 9% were inconclusive and are not listed. Calls come from the whole dose curve; as a rule, active = well fitted inhibition curve with a large enough effect; inconclusive = small, poorly fitted or top-dose-only effect; inactive = flat fitted curve, though single readings scatter. The list comes from a sample in which actives are over-represented; it also holds similar structures and randomly drawn compounds.
# Molecular target: Luciferin 4-monooxygenase (Photinus pyralis) (UniProt P08659)
# Assay: qHTS profiling assay for firefly luciferase inhibitor/activator using purifed enzyme and Km concentrations of substrates (counterscreen for miR-21 project); note: nearly all actives have a fitted effect of over 55% in size;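 for activity change, negative = inhibition: plate controls were vehicle for no effect and reference inhibitor for full effect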
# Settings: purified FLuc, luminescence inhibition; series mostly up to 57.5 µM; activity change, negative = inhibition: at the top concentration
# How it was run: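 Purified P. pyralis luciferase, 10 nM final, with Km-level 10 uM D-luciferin and 10 uM ATP in 50 mM Tris acetate pH 7.5, 10 mM Mg acetate, 0.01% Tween-20, 0.05% BSA; 6-point qHTS titration about 60 µM downward; luminescence read.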
# Potency is the fitted concentration of half-maximal effect.
# Sequence of Luciferin 4-monooxygenase (Photinus pyralis) (P08659 whole entry, looked up): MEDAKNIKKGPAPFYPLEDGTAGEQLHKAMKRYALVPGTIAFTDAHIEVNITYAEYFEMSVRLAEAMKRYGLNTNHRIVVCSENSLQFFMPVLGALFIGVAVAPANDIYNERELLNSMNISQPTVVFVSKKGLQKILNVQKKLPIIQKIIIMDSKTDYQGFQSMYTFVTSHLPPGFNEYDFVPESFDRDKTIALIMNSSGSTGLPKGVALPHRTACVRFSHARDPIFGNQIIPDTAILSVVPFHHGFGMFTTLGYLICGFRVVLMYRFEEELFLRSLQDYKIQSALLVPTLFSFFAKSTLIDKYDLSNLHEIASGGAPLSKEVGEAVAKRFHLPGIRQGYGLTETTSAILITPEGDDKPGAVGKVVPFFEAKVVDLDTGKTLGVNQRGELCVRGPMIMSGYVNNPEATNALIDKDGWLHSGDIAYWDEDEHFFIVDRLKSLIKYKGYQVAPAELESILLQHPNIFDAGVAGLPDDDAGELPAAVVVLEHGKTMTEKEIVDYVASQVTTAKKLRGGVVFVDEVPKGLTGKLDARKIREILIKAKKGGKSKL
Compound,Potency,"activity change, negative = inhibition"
Cc1c(C(=O)N/N=C/c2ccccc2)[nH]c2c([N+](=O)[O-])cccc12,–,3.01% (inactive)
O=C(CSC(=S)N1CCCCC1)c1c(F)cccc1F,2.13 µM (active),–
O=C(c1ccc(Cl)nc1)N1CCN(S(=O)(=O)c2ccc3c(c2)OCCO3)CC1,–,-2.36% (inactive)
CC(=O)Nc1ccc(NC(=O)COc2ccc(-c3ccccc3)cc2)cc1,–,-2.67% (inactive)
CCOc1cc(/C=C2\SC(N3CCCC(C)C3)=NC2=O)ccc1O (centres undefined),9.53 µM (active),–
COc1ccc(CN2CCc3nc(Nc4ccccc4)ncc3C2)c(OC)c1OC,–,2.56% (inactive)
COc1ccc(-c2noc(CCCC(=O)NC3CCCC3)n2)cc1OC,–,1.08% (inactive)
C=CCNC(=O)c1ccc2c3n(nc2c1)-c1ccc(C)cc1CO3,2.39 µM (active),–
CCCN1CCc2nc(N3CCN(C)CC3)ncc2C1,–,-5.04% (inactive)
O=C(c1ccc(F)cc1)N1CCC(n2nnc3ccccc32)CC1,2.69 µM (active),–
COc1cccc(N2CC(NC(=O)/C=C\c3ccccc3)CC2=O)c1 (centres undefined),–,1.08% (inactive)
C/C(=N\NC(=O)Cc1ccccc1[N+](=O)[O-])c1cccnc1,15.1 µM (active),–
CC1=C(c2ccc(C)c(C)c2)S(=O)(=O)NC1=NCc1ccccc1Cl,–,1.46% (inactive)
CSCCC(NC(=O)c1ccccc1)C(=O)N1CCN(Cc2ccc(Cl)cc2)CC1 (centres undefined),–,4.35% (inactive)
O=C(Nc1ccccc1N1CCCC1)c1ccc2ccccc2c1,15.1 µM (active),–
COC(=O)c1cc(NC(=O)CCc2c(C)nc3c4c(C)cc(C)nc4nn3c2C)cc(C(=O)OC)c1,–,-4.62% (inactive)
O=C(/C=C/c1ccccc1[N+](=O)[O-])OC1CCCCC1=O (centres undefined),15.1 µM (active),–
Cc1ccc(-n2nc(N)c3c(=O)oc(N(C)C)nc32)cc1,–,-1.16% (inactive)
CCNS(=O)(=O)c1cc(-c2nnc(Nc3cccc(C(F)(F)F)c3)c3ccccc23)ccc1C,–,3.64% (inactive)
COc1cccc(-c2nc(CS(=O)(=O)CC(=O)N3CCN(c4cc(C)ccc4C)CC3)c(C)o2)c1,–,-13.9% (inactive)
NS(=O)(=O)c1ccc(NC(=O)C(=O)Nc2ccc3nc4n(c(=O)c3c2)CCCCC4)cc1,–,1.12% (inactive)
O=C(COC(=O)c1ccc2ncsc2c1)Nc1ccc(Cl)cc1,–,-0.692% (inactive)
Cc1ccc(C(=O)O/N=C(\N)c2ccccn2)cc1Cl,0.169 µM (active),–
O=C(/C=C/c1cn(-c2ccccc2)nc1-c1ccc2c(c1)OCCO2)NCCCN1CCOCC1,–,-10.5% (inactive)
COc1ccccc1C(=O)Nn1c(-c2cccs2)nc2ccccc2c1=O,–,0.184% (inactive)
C/C(=C/c1ccccc1)C(=O)N1CCN(c2ccccc2)CC1,–,-12.4% (inactive)
Cc1ccc(CN2CCC(CNC(=O)c3cnn(-c4ccc(C)cc4)c3C3CCN(C(=O)OC(C)(C)C)CC3)CC2)cc1,–,-2.42% (inactive)

Compound,Potency,"activity change, negative = inhibition"
C/C(=N\NC(=O)c1ccc2ccccc2c1)c1cccnc1,19 µM (active),–
Cc1ccc(NC(=O)CCNC(=O)c2ccc([N+](=O)[O-])cc2)cc1S(=O)(=O)N1CCOCC1,–,4.27% (inactive)
O=C(COc1ccccc1)OCc1cc(=O)n2nc(-c3cccs3)sc2n1,–,-5.56% (inactive)
O=C(O)Cc1ccc(NC(=O)c2cccs2)cc1,12 µM (active),–
CCN(c1ccccc1)S(=O)(=O)c1cc(C(=O)NCc2ccccn2)ccc1C,–,-1.73% (inactive)
CC(=O)Nc1ccc(NC(=O)CSc2ncnc3c2cnn3Cc2ccccc2)cc1,–,-2.73% (inactive)
Cc1cccc(N2C(=O)c3ccc(C(=O)Nc4cccc(C(=O)O)c4)cc3C2=O)c1,1.51 µM (active),–
Cc1noc(NS(=O)(=O)c2ccc(NC(=O)C34CCC(CC3)C4)cc2)c1C,–,0.134% (inactive)
O=C(Nc1ccc(Br)c2cccnc12)c1ccc(Cn2cc([N+](=O)[O-])cn2)o1,–,1.86% (inactive)
COc1ccc(C(=O)NC2CCN(C(=S)NCCc3ccccc3)CC2)cc1,–,0.548% (inactive)
CCOc1ncccc1C(=O)OCC(=O)N1c2ccccc2CC1C (centres undefined),–,4.23% (inactive)
Cc1ccc(NC(=O)Nc2ccc3oc(C)nc3c2)cc1,1.2 µM (active),–
COc1ccc(C(=O)Nc2nc(-c3ccc(OC)cc3)c(-c3ccc([N+](=O)[O-])cc3)s2)cc1,–,0.4% (inactive)
COc1ccc(C2(C)NC(=O)N(CC(=O)c3ccc4c(c3)OCO4)C2=O)cc1 (centres undefined),–,5.52% (inactive)
CC(=O)Nc1ccc(NC(=O)c2ccc3c(c2)C(=O)N(c2ccccc2C)C3=O)cc1,–,-1.2% (inactive)
O=S(=O)(c1ccc2nc(NCc3ccccc3Cl)ccc2c1)N1CCCCC1,–,-1.79% (inactive)
O=C(N/N=C/c1ccsc1)c1cc(O)cc(O)c1,21.3 µM (active),–
COc1ccc(CNC(=O)CN2C(=O)NC3(CCCc4sccc43)C2=O)cc1 (centres undefined),–,2.42% (inactive)
Cc1ccccc1N1CC(C(=O)Nc2nnc(SCCC3OCCO3)s2)CC1=O (centres undefined),–,0.587% (inactive)
O=C(c1cc(-c2ccc(Cl)s2)nc2ccccc12)N1CCOCC1,23.9 µM (active),–
CCC(CC)c1nnc(NC(=O)/C=C/c2ccco2)s1,–,2.36% (inactive)
CCCc1nn2c(=O)cc(COC(=O)c3ccc(NC(=O)C(C)Oc4ccccc4)cc3)nc2s1 (centres undefined),–,-6.12% (inactive)
O=C(CSc1nc(=O)[nH]c2c1CCCC2)Nc1cc(C(F)(F)F)ccc1Cl,–,-12.1% (inactive)
C=CCNc1ncnc2ccc(Br)cc12,–,-1.56% (inactive)
O=C(CCc1nc(CN2CCN(S(=O)(=O)c3ccc(F)cc3)CC2)no1)N1CCCCC1,–,-0.23% (inactive)
COc1cc(OC)cc(-c2nc3nc(C)c(CCC(=O)Nc4ccc(C)cc4)c(C)n3n2)c1,–,0.756% (inactive)
CC(=O)c1cccc(NC(=S)N2CCCC2)c1,–,-1.78% (inactive)
